Here are results for four compounds from PubChem BioAssay (NCATS).

Records with an inconclusive call do not appear. Activity calls are given as the source filed them. Unless noted, calls follow the shape of the dose curve; as a rule, active = well fitted curve in the direction sought with a large enough effect; inconclusive = small, poorly fitted or top-dose-only effect, or another doubt; inactive = no such curve, though single readings can be large; an effect the other way counts as inactive or inconclusive. Some results are limits rather than exact numbers.

Assay [1] deals with Lysosomal acid glucosylceramidase (Homo sapiens) (UniProt P04062). As to the kind of experiment: Glucocerebrosidase-p2 (AID 348; in the data active = potency below about 10 µM; also: potency is read from the fitted curve at half-maximal effect). Conditions: purified GBA, blue fluorogenic substrate, 40 min. Summed up: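 Compounds titrated from 0.6 nM upwards against 0.2 nM enzyme in pH 5.9 citric acid/KH2PO4, taurocholate, tween-20; blue fluorogenic substrate 80 uM, 40 min room temperature, stopped and read Ex 365/Em 440 for AC50.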
Chain of Lysosomal acid glucosylceramidase (Homo sapiens) (P04062 whole entry, looked up): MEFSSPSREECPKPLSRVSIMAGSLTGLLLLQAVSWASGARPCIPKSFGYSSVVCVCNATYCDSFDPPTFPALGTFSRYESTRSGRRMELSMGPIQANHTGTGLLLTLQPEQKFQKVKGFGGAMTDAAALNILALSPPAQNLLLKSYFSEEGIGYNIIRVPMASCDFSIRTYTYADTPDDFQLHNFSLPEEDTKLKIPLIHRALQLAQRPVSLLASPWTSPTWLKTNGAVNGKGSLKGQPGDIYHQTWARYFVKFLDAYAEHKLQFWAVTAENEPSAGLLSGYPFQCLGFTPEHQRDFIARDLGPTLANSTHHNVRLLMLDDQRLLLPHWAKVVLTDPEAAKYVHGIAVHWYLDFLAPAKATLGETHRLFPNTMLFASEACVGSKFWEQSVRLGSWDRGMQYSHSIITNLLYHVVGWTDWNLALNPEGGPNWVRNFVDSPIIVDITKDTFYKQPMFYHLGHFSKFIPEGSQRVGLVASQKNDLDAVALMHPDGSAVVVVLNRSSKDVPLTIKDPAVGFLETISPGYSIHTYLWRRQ

A short description of assay [2]: AP1 Signaling Pathway (AID 357; active = well fitted curve in either direction with a large enough effect, not every such curve was filed as active;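 also: ME-180 reporter cells stimulated with EGF at its EC50 level; % is scaled to controls: 0 for no effect and ±100 for the full control effect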). Conditions: ME-180 AP-1-bla reporter, EGF-induced, beta-lactamase ratio, 5 h; at 7.69 µM (top of the series) unless noted. An outline of the steps:
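Titration-series screen for positive or negative modulators of EC50 EGF-induced signaling in ME-180 cells carrying an AP-1-driven beta-lactamase reporter. After 5 hours at 37 degrees Celsius, CCF4 460nm/530nm emission ratio gave %Activity; AC50 values derived.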

Assay [3] is described as follows: NFAT Signaling Pathway (AID 444; active = well fitted curve in either direction with a large enough effect, not every such curve was filed as active;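 also: carbachol stimulus at about its EC50 of 1 µM final; % is scaled to controls: 0 for no effect and ±100 for the full control effect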). Conditions: Jurkat NFAT-bla M1, carbachol, beta-lactamase ratio, 5 h; at 7.69 µM (top of the series) unless noted. Summed up:
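Jurkat cells with NFAT-driven β-lactamase reporter and co-expressed M1 receptor, stimulated with carbachol (final 1 uM, ~EC50), compound titration, 5 h at 37 °C. CCF4 loaded 1 h at RT; 460/530 nm ratio gave %activity and AC50.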

Assay [4] can be described thus: Stat Signaling Pathway (AID 446; active = well fitted curve in either direction with a large enough effect, not every such curve was filed as active;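 also: ME-180 cervical cancer cells given 40 pM IL-6 alongside compound; SIE-controlled beta-lactamase reporter measured as 460/530 nm FRET emission ratio; % is scaled to controls: 0 for no effect and ±100 for the full control effect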). Conditions: ME-180 SIE beta-lactamase reporter, IL-6 stimulated, 5 h; at 7.69 µM (top of the series) unless noted. An outline of the steps:
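Reporter line: ME-180 cervical carcinoma, SIE-beta-lactamase. Treatment: compound with 40 pM IL-6, 5 hrs, 37 C, in low-serum OPTI-MEM with 10 mM HEPES pH 7.3. Detection: 460/530 nm fluorescence.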

The target in assay [5] is Glucocorticoid receptor (Homo sapiens) (UniProt P04150). As to the kind of experiment: GR-GFP Redistribution (AID 450;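 active = compounds whose dose series gives a full or clear partial fitted curve of increased nuclear translocation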; also: potency is read from the fitted curve at half-maximal effect). Conditions: U2OS GR-GFP nuclear translocation, laser cytometry, 2 h.
Chain of Glucocorticoid receptor (Homo sapiens) (P04150 whole entry, looked up, the tested form may be a part): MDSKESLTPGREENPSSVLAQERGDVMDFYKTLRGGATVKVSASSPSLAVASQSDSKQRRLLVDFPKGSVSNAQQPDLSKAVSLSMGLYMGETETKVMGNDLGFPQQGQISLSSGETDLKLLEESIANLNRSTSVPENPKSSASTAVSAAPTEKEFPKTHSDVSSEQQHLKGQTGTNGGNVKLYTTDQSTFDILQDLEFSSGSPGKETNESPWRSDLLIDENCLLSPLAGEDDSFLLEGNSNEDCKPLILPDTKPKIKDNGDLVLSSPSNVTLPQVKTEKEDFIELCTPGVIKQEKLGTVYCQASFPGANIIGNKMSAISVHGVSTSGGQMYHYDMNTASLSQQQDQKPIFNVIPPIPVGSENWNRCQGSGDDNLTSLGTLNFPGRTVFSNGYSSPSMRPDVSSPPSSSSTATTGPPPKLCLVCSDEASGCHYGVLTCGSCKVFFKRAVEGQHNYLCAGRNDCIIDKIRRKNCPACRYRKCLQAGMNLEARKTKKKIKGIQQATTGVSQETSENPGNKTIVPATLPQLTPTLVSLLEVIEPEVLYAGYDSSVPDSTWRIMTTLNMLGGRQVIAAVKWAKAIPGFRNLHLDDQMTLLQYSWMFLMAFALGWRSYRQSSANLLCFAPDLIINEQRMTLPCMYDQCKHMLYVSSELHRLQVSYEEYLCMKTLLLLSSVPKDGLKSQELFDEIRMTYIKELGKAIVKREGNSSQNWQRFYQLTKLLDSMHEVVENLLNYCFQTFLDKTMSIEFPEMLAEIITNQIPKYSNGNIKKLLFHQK
For assay [6] the target is unchanged. The assay can be described thus: GR-EFC Redistribution (AID 451; calls by dose curve; also: potency is read from the fitted curve at half-maximal effect). The following applies: CHO-K1 GR-EFC translocation, beta-gal luminescence, 2 h. Summed up: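 CHO-K1 cells expressing nuclear EA and GR-ED fragments of b-gal; compounds titrated up to 46 uM final, 2 h at 37 C. GR nuclear translocation read as complemented b-gal luminescence after 1 h RT detection.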

In assay [7] the target is Mitogen-activated protein kinase 10 (Mus musculus) (UniProt Q61831). The assay can be described thus: JNK3 AlphaScreen Assay (AID 530; active = well fitted curve in either direction with a large enough effect, not every such curve was filed as active;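 also: kinase came from lysate of stimulated human HepG2 cells; signal reports phosphorylation of biotinylated GST-cJun 1-79 at Ser73 with 10 µM ATP; % is scaled to controls: 0 for no effect and ±100 for the full control effect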). The following applies: JNK3 lysate, c-Jun phosphorylation; series mostly up to 57.1 µM. Summed up:
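qHTS format: compounds tested as titrations against IL-1beta/TNF-alpha-activated HepG2 lysate JNK3 with biotin-GST-cJun substrate and 10 uM ATP at room temperature. Loss of anti-phospho-cJun AlphaScreen signal indicates inhibition.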
(In general: Alpha assays give light when donor and acceptor beads are brought close together.)

Assay [8] is described as follows: qHTS Assay for Lipid Storage Modulators (AID 1519; calls by dose curve). Conditions: Drosophila S3 cells, BODIPY lipid droplet/cell ratio, laser cytometry, cells loaded with oleic acid; for activity change, negative = inhibition: at 57.5 µM (top of the series). An outline of the steps:
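Cells seeded at 5,000 per well were treated with compounds over a concentration series and loaded with oleic acid (400 uM, as added). Lipid droplet fluorescence (488 nm excitation, 500-530 nm channel) was read by laser-scanning cytometry and normalized to 20 uM Triacsin C.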
(qHTS replaces the single test concentration by a dilution series.)

Assay [9] addresses Dual specificity protein kinase CLK4 (Homo sapiens) (UniProt Q9HAZ1). As to the kind of experiment: qHTS Assay for Inhibitors of CDC-like Kinase 4 (Kinase-Glo Assay) (AID 1770). Also: % is scaled to controls: 0 for no effect and ±100 for the full control effect; nearly all actives have a fitted effect of over 65% in size. The following applies: recombinant Clk4, Kinase-Glo ATP depletion luminescence; series mostly up to 66.7 µM. An outline of the steps: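 Readout: Kinase-Glo luminescence from ATP left after a 4.5 h room-temperature reaction of 25 nM Clk4 with 100 uM RS peptide and 1 uM ATP (final). Buffer: 25 mM Tris pH 7.5, 10 mM MgCl2.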

Assay [10] deals with Ubiquitin carboxyl-terminal hydrolase 1 (Homo sapiens) (UniProt O94782). The assay can be described thus: Inhibitors of USP1/UAF1: Pilot qHTS (AID 504865).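 Also: rhodamine fluorescence freed from ubiquitin-rhodamine substrate followed over time; top concentration of the series differs between compounds; % is scaled to controls: 0 for no effect and ±100 for the full control effect; nearly all actives have a fitted effect of over 35% in size.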 Conditions: purified USP1/UAF1, Ub-rhodamine cleavage fluorescence; series mostly up to 54.9 µM. An outline of the steps:
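1nM USP1/UAF1 + cpd, 15 min RT; start w/ Ub-Rho 150nM final; kinetic FL 480/540 nm, 6 reads q60 s. Buffer 50mM HEPES pH 7.8, 0.5mM EDTA, 1mM TCEP, 0.01% Tween-20, 0.1 mg/ml BSA.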

Assay [11] concerns the target Cytochrome P450 1A2 (Homo sapiens) (UniProt P05177). As to the kind of experiment: p450-cyp1a2 (AID 410; calls by dose curve; also: potency is read from the fitted curve at half-maximal effect). Conditions: recombinant CYP1A2, luciferin-ME demethylation, luminescence; series mostly up to 57 µM. An outline of the steps:
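Human CYP1A2 (20nM) demethylated Luciferin-ME at its Km (100uM) in 100mM KPO4. After 10 min compound preincubation, NADPH regeneration ran the reaction 60 min at room temperature. Luciferin was read by luminescence, normalized to 57 uM furafylline.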

Assay [12] has as its target 3',5'-cyclic-AMP phosphodiesterase 4B (Homo sapiens) (UniProt Q07343). The assay can be described thus: qHTS Assay for Inhibitors of PDE-IV (AID 607; active = well fitted activation curve with a large enough effect in the main read-out, with a control signal flat, not every such curve was filed as active; also: % of control where 0% means no effect). Conditions: HEK293 ACTOne CNG channel cells, membrane potential fluorescence; series mostly up to 22.9 µM. Summed up: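 Cell-based read-out of cAMP via a modified cyclic nucleotide-gated channel and membrane potential dye (535/590 nm) in HEK293 cells expressing PDE4 endogenously. Compounds tested up to 22.9 uM final; 100 uM RO 20-1724 reference.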

Assay [13] has as its target Cytochrome P450 3A4 (Homo sapiens) (UniProt P08684). The assay can be described thus: qHTS Assay for Activators of Cytochrome P450 3A4 (AID 885). Also: nearly all actives have a fitted effect of over 65% in size. Conditions: recombinant CYP3A4, Luciferin-PPXE luminescence, 60 min; series mostly up to 57.1 µM. An outline of the steps: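 Signal was normalized against complete inhibition by 57 uM ketoconazole. The reaction used 20nM CYP3A4 with 25uM Luciferin-PPXE, 10-min compound preincubation and a 60-min NADPH-supported step at RT.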

Assay [14] in a line: qHTS Assay for Identification of Small Molecule Agonists for Hypoxia Response Element Signaling Pathway (AID 914; active = well fitted activation curve with a large enough effect in the signal ratio, with a control signal flat, not every such curve was filed as active; the % refers to the signal ratio; also: potency is read from the fitted curve at half-maximal effect). The following applies: ME-180 (cervical carcinoma) HRE-bla reporter, beta-lactamase ratio, CoCl2, 17 h; activation: stronger effect = higher value. Summed up: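 Cells were plated overnight, pin-dosed with compound in a titration series, co-stimulated with EC50 CoCl2 and incubated 17 hours at 37 degrees Celsius. CCF4 substrate was then loaded, and AC50 values came from the 460nm/530nm ratio.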

Assay [15] concerns the target Dual specificity protein kinase CLK4 (Homo sapiens) (UniProt Q9HAZ1). The assay can be described thus: qHTS Assay for Inhibitors of CDC-like Kinase 4 (ADP-Glo Assay) (AID 1771). Also: % is scaled to controls: 0 for no effect and ±100 for the full control effect; nearly all actives have a fitted effect of over 70% in size. The following applies: recombinant CLK4, ADP-Glo luminescence; series mostly up to 80 µM. An outline of the steps:
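Clk4 (25 nM) was incubated 1 hr at room temperature with 100 uM RS repeat peptide and 1 uM ATP in buffer with 2 mM MgCl2, 0.5 mM EGTA, 2.5 mM DTT. ADP formed was quantified by ADP-Glo luminescence.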

Assay [16] shares this target. The assay can be described thus: qHTS Assay for Inhibitors of CDC-like Kinase 4 (ADP-FP Assay) (AID 1795).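 Also: recombinant human CLK4 phosphorylating RS repeat peptide at 1 µM ATP; % is scaled to controls: 0 for no effect and ±100 for the full control effect; nearly all actives have a fitted effect of over 60% in size.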 The following applies: Transcreener ADP fluorescence polarization; series mostly up to 50 µM. An outline of the steps:
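FP readout: Orange Transcreener ADP2 tracer (4 nM) plus ADP antibody, read after 30 min at room temperature. Kinase step: 6.25 nM Clk4, 100 uM RS peptide, 1 uM ATP, pH 7.5, 1 h.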

In assay [17] the target is Cytochrome P450 3A4 (Homo sapiens) (UniProt P08684). As to the kind of experiment: qHTS Assay for Inhibitors and Substrates of Cytochrome P450 3A4 (AID 884). Also: nearly all actives have a fitted effect of over 50% in size. Also: potency is read from the fitted curve at half-maximal effect. Conditions: recombinant CYP3A4, Luciferin-PPXE luminescence; series mostly up to 57.1 µM. Summed up: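 20 nM human CYP3A4 with 25 uM Luciferin-PPXE (at KM) in 200 mM KPO4, preincubated 10 min with compound; NADPH regeneration started a 60 min RT reaction. Luciferin detected by luminescence, normalized to 57 uM ketoconazole as full inhibition.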
Chain of Cytochrome P450 3A4 (Homo sapiens) (P08684 whole entry, looked up): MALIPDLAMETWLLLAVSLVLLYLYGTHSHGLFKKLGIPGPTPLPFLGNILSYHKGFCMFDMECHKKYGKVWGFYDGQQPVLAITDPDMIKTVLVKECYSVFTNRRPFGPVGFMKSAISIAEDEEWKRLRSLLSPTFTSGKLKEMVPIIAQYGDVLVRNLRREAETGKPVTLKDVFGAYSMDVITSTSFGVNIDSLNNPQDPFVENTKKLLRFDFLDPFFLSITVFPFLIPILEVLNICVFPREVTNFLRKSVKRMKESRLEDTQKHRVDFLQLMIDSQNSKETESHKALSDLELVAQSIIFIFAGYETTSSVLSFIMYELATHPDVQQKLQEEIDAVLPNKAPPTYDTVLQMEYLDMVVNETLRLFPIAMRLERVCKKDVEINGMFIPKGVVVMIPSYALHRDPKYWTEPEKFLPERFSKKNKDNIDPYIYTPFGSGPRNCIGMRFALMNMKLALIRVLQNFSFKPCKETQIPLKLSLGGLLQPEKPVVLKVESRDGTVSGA

Assay [18] is described as follows: Confirmation and Secondary Assay for Modulators of Hemoglobin Beta Chain Splicing at IVS2 654 locus (AID 910).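 Also: HeLa cells stably carrying EGFP split by mutant beta-globin IVS2-654 intron; % of control where 0% means no effect.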 The following applies: HeLa EGFP-654 splicing reporter, GFP fluorescence, 48 h; series mostly up to 38.3 µM. Summed up:
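HeLa cells stably expressing EGFP interrupted by β-globin IVS2-654 intron, seeded overnight in Opti-MEM/2% FCS, then treated 2 days at 37 °C. Restored splicing read as total peak GFP intensity per well by laser scanning cytometry (488 nm excitation, 500–520 nm emission); 500 nM antisense PNA as control.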

In assay [19] the target is Cytochrome P450 2C19 (Homo sapiens) (UniProt P33261). As to the kind of experiment: qHTS Assay for Inhibitors and Substrates of Cytochrome P450 2C19 (AID 899). Also: potency is read from the fitted curve at half-maximal effect; nearly all actives have a fitted effect of over 60% in size. The following applies: recombinant CYP2C19, luciferin-H EGE luminescence; series mostly up to 57.1 µM. An outline of the steps:
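Luminescent read-out of luciferin formed from Luciferin-H EGE (10uM, equal to KM). Enzyme 5nM in 50mM KPO4; compound added, 10 min at 37C, then NADPH regenerating system for 60 min at 37C. Full inhibition defined by 57uM ketoconazole.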

[20] abbreviates: measured here: cell count channel max response.
The mark [21] stands for this setting: measured here: lipid channel max response.

Chain of Dual specificity protein kinase CLK4 (Homo sapiens) (Q9HAZ1 whole entry, looked up): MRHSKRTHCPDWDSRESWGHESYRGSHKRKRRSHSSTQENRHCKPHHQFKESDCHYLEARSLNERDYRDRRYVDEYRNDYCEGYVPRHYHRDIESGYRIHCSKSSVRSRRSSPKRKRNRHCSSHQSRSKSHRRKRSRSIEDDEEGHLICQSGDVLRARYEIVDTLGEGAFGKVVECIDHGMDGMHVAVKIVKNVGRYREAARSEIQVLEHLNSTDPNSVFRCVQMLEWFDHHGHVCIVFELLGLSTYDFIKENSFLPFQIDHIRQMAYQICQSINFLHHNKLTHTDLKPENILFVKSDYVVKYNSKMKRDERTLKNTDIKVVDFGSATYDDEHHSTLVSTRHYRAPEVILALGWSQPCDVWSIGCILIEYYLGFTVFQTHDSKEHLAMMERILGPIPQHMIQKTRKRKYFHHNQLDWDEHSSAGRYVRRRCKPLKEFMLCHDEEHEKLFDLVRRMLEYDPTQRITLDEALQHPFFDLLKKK
Chain of Ubiquitin carboxyl-terminal hydrolase 1 (Homo sapiens) (O94782 whole entry, looked up): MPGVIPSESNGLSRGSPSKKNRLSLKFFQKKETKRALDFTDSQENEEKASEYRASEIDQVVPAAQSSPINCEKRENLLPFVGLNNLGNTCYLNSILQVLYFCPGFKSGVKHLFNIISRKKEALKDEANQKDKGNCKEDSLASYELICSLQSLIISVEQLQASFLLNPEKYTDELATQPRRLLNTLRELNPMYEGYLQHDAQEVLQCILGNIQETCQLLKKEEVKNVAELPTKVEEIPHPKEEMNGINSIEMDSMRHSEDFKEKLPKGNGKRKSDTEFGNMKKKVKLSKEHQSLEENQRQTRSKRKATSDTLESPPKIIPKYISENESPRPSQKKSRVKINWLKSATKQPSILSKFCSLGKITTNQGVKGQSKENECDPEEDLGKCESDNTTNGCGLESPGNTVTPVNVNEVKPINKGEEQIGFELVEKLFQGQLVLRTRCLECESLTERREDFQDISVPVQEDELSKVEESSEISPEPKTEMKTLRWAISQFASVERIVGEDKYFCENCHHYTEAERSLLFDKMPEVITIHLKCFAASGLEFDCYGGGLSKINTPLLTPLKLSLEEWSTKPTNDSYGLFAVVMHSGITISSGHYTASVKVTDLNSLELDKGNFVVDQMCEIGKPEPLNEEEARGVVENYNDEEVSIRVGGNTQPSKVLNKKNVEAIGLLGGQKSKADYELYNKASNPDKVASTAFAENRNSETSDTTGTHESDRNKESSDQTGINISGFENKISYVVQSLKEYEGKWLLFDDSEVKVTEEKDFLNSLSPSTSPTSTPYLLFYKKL
Chain of Cytochrome P450 1A2 (Homo sapiens) (P05177 whole entry, looked up): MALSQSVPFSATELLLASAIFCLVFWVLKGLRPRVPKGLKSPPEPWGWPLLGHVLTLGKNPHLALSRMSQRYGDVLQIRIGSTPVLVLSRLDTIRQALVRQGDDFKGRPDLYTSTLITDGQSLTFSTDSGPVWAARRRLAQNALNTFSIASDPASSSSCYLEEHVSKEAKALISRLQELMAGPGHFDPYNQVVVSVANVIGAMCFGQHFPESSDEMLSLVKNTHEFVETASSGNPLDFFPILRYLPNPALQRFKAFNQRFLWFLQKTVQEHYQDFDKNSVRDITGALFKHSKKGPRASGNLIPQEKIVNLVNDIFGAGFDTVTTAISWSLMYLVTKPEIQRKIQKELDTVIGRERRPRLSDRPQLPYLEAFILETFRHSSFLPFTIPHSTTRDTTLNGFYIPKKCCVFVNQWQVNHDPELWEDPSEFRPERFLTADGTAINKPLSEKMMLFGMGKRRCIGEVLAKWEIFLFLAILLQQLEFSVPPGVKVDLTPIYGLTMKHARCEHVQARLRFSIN
Chain of 3',5'-cyclic-AMP phosphodiesterase 4B (Homo sapiens) (Q07343 whole entry, looked up): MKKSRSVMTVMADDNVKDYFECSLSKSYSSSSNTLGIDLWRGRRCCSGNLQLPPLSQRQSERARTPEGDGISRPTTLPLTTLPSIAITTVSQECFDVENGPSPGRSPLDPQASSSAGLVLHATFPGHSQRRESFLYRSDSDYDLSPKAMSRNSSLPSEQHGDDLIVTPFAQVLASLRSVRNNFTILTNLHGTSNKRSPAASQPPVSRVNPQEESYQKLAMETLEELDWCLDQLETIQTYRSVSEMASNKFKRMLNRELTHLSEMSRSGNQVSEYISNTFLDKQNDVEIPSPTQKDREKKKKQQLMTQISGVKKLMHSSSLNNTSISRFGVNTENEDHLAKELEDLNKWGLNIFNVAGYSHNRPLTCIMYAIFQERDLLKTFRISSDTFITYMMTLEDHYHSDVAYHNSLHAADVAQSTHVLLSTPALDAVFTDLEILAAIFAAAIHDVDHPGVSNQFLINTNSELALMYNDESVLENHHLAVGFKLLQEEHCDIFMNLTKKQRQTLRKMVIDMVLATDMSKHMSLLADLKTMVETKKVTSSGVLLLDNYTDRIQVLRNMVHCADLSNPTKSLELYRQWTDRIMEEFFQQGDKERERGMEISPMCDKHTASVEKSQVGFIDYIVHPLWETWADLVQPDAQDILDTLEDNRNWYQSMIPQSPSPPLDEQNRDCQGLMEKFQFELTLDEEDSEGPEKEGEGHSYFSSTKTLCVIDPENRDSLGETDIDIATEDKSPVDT
Chain of Cytochrome P450 2C19 (Homo sapiens) (P33261 whole entry, looked up): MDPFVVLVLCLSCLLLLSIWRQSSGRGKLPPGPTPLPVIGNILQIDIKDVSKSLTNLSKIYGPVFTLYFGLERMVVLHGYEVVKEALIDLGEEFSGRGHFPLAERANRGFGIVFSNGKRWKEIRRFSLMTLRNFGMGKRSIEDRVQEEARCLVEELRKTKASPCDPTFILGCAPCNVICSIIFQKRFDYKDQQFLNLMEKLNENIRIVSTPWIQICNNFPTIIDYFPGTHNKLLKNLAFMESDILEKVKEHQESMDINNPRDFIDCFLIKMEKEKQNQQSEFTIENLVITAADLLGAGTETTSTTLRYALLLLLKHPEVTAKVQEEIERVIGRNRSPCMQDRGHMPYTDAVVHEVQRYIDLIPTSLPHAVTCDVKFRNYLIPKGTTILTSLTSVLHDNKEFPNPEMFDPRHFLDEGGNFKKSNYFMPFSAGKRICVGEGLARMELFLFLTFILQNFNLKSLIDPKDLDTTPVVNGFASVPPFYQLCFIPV

Regarding `COc1cccc(Cn2c(=O)c(C)nc3cnc(Nc4cccc(OC)c4)nc32)c1`, the Potency in assay [1] was > 11.4 µM (inactive); in [5], > 9.22 µM (inactive); in assay [6] it was > 46 µM (inactive). In addition, the results for the activity change, negative = inhibition in [2], in assay [3] and in assay [8] were -28.7% (inactive), 19% (inactive) and -5.29% (inactive), respectively. For the same compound, the activity, negative = inhibition in [4] is -18.7% (inactive). The Potency entry in assay [7], in assay [9] and in [10] was “inactive” each time. Moreover, the max response in assay [8] (setting [20]) was 11.9%; in assay [8] (setting [21]), 6.74%.
Take `COc1ccc(-n2c(=O)c(-c3cn(C)c4ccccc34)nc3cnc(N4CCNCC4)nc32)cc1`: the activity change, negative = inhibition in assay [2] was 26.2% (inactive); in [8], 7.55% (inactive). The Potency in assay [11] was 15.8 µM (active); in assay [5] it was > 9.22 µM (inactive); in [6] it was > 46 µM (inactive); in [14], 3.16 µM (active). Moreover, the Potency result in [12], in [13], in assay [9], in assay [15], in assay [16] and in assay [10] was “inactive” in each case. The max response stood at 16.8% in assay [8] (setting [20]) and 26.4% in assay [8] (setting [21]).
In the case of `O=c1ccc2ccc(O)cc2o1`, the Potency entry in assay [17], in assay [18] and in assay [10] was “inactive” each time. Moreover, the activity change, negative = inhibition in [8] is 5.83% (inactive). Moreover, the max response worked out at 11.1% in assay [8] (setting [20]) and 19.2% in assay [8] (setting [21]).
On to `FC(F)(F)c1ccccc1-c1ccc2ncnc(NCc3cccs3)c2c1`, for which the Potency in assay [1] was > 11.4 µM (inactive); in assay [11] it was 7.94 µM (active); in assay [5] it was > 46 µM (inactive); in assay [17], 5.01 µM (active); in assay [19], 3.16 µM (active). For the same compound, the activity change, negative = inhibition in assay [2] was 13.7% (inactive); in assay [8], -3.1% (inactive). Also, the activity, negative = inhibition in assay [4] was -16.1% (inactive). For the same compound, the Potency entry in assay [7], in [13], in assay [16] and in assay [10] was “inactive” in each case. Also, the max response stood at 9.21% in [8] (setting [20]) and 5.18% in assay [8] (setting [21]).
